Only a selection was taken, and hits are over-represented in it overall.
HIV RNase H inh-1 – HIV-1 RT RNase H inhibitors, primary screen, biochemical, fluorescence | Gag-Pol polyprotein (Human immunodeficiency virus type 1 group M subtype B (isolate … | RT-RNase H RNA/DNA duplex cleavage | inhibition, % at 10 µM | 65,000 compounds, 1.9% hits | AID 565, 2006; in the data active means inhibition above about 50%
HIV RNase H inh-2 – HIV-1 RT RNase H inhibitors, retest, confirmation, biochemical; shares compounds with HIV RNase H inh-1; Recombinant RT RNase H, fluorescent RNA/DNA duplex cleavage; inhibition, % at 10 µM; 1,000 compounds, 39% hits; in the data active means inhibition above about 48%; inconclusive means no clear call, values can overlap the other calls
* marks the source's active call; other numbers are inactive results; ? = inconclusive.

SMILES	HIV RNase H inh-1	others
CC(=O)C1=C(O)C(=O)N(c2cccc(C(=O)O)c2)C1c1ccc(F)cc1 (stereo unspecified)	-19
COc1ccc(Cn2c(CCC(=O)Nc3ccc(CC#N)cc3)nc3cccnc32)cc1	1
Cc1ccc(CN2C(=O)CCC2C(=O)NCc2ccco2)cc1 (stereo unspecified)	-12
c1ccc(Nc2cc(Nc3ccccc3)[nH]n2)cc1	43
CCSC1=C(C#N)C(c2cccc(O)c2)CC(=O)N1 (stereo unspecified)	-8
COc1cccc(-n2nnnc2SCC(=O)NCc2ccco2)c1	-16
Oc1ccc(C(=S)N2CCCCC2)cc1Cl	-2
Cn1c(SCC(=O)NCc2ccco2)nc2ccccc2c1=O	-25
C=CCn1c(SCC(=O)c2ccc(O)c(O)c2)nnc1-c1ccccc1OC	85*	HIV RNase H inh-2=62*
Cc1nc(N)nc(C)c1Cc1ccccc1	-7
O=C(O)CCCCCNC(=O)CCn1cnc2ccccc2c1=O	1
Cc1ccc2nc(N3CCN(C(=O)c4cccs4)CC3)c(C#N)cc2c1	-16
CCOC(=O)c1c(N)sc(C(=O)N2CCCC(C(N)=O)C2)c1C (stereo unspecified)	-9
CC(=O)C1=C(O)C=C(c2ccco2)CC1c1ccco1 (stereo unspecified)	-8
COCCn1nnnc1C(c1ccc(OC)c(OC)c1)N1CCN(c2nc3ccccc3s2)CC1 (stereo unspecified)	-6
NC(=O)c1c(NC(=O)CSc2nnc(-c3ccccc3)n2CC2CCCO2)sc2c1CCC2 (stereo unspecified)	20
Cc1cc(C)nc(SCC(=O)N2CCCCC2)n1	-30
CC(=O)Nc1ccc(-c2nn[nH]n2)cc1Cl	-14
O=C(CCS(=O)(=O)c1ccccc1)Nc1nc2c(s1)COc1ccccc1-2	19
COc1cccc(OC)c1OCCCc1c(C)n[nH]c1C	-12
CCCOC(=O)NC(CC)COC(=O)Nc1cc(C)ccc1C (stereo unspecified)	93*	HIV RNase H inh-2=-1
O=C(CSC1=NS(=O)(=O)c2ccccc21)Nc1ccccc1	55*	HIV RNase H inh-2=7
COc1ccc(NC(C)=O)cc1NC(=O)CN1CCN(CC(=O)Nc2ccc(Cl)cc2)CC1	-6
COc1ccc2c(CC(=O)OCC(=O)c3ccc(F)cc3)coc2c1	2
Cc1cc(Nc2ccc(Br)cc2F)n2nc(C)nc2n1	-17
SMILES	HIV RNase H inh-1	others
O=C(Nc1ccc(S(=O)(=O)N2CCN(Cc3ccccc3)CC2)cc1)c1cnccn1	3
CC(C)Cn1c(SCC(=O)NC(=O)Nc2ccc3c(c2)OCCO3)nc2ccccc2c1=O	92*	HIV RNase H inh-2=54*
O=C1CC(c2cccc(Cl)c2)Cc2nc(N3CCN(c4ccccc4)CC3)ncc21 (stereo unspecified)	3
CC(C)Sc1nc2c(c(=O)[nH]c(=O)n2C)n1Cc1ccc(Cl)cc1	27
CN(C)S(=O)(=O)c1ccc(C(=O)OCC(=O)c2ccc(OC(F)F)cc2OC(F)F)cc1	2
Cn1c(=O)c2cc(S(=O)(=O)N3CCOCC3)ccc2n(C)c1=O	-11
CCOC(=O)CSc1nc2ccc(N3CCOCC3)cc2c(=O)n1Cc1ccc2c(c1)OCO2	34
COc1cccc(-c2cc(C(=O)Nc3ccc(OC)c(OC)c3)no2)c1	-3
Cc1cc(-c2nn3c(C)nnc3s2)ccc1NC(=O)C(C)(C)C	-11
CCCc1ccc(OCc2ccc(C(=O)N3CCN(c4ccccn4)CC3)o2)c(OC)c1	-18
Cc1cc(S(=O)(=O)Nc2ccccc2C(=O)O)ccc1Cl	-18
Cc1ccc(S(=O)(=O)NC(CC(=O)O)c2ccccc2)cc1 (stereo unspecified)	-7
CCn1c(N)c(C(=O)NCc2ccco2)sc1=S	-6
CC(C)Cn1c(N)c(C(=O)CSc2ccc3c(c2)OCCO3)c(=O)n(C)c1=O	9
COc1ccc(OC)c(-n2nnnc2SCC(=O)NCc2ccc3c(c2)OCO3)c1	-40
CCOC(=O)CSc1nc2cc(C(=O)N3CCC(C(N)=O)CC3)ccc2c(=O)n1-c1ccccc1	-13
O=C(Cc1cccs1)Nc1ccc(NC(=O)c2ccco2)cc1	-3
O=C(CSc1nc2ccsc2c(=O)n1Cc1ccccc1)NCc1ccco1	-15
COc1ccc(C)cc1NC(=O)CSc1nnc(COc2ccc(C)cc2)n1Cc1ccco1	-6
COC(=O)c1ccc2c(=O)n(Cc3ccco3)c(SCC(=O)Nc3ccc(C)c(Cl)c3)nc2c1	85*	HIV RNase H inh-2=76*
O=C1CC(N2CCN(Cc3ccccc3)CC2)C(=O)N1c1ccccc1 (stereo unspecified)	13
Cn1c(=O)n(C)c2cc(/C=N/n3cnnc3)ccc21	59*	HIV RNase H inh-2=0
Cc1ccc(-c2nnn(CC(=O)N(Cc3cccs3)C(C(=O)NC3CCCC3)c3ccco3)n2)o1 (stereo unspecified)	-5
CCC(CC)c1nnc(NC(=O)c2c(-c3ccccc3)noc2C)s1	84*	HIV RNase H inh-2=28
CC(C)c1ccc(S(=O)(=O)N2CCN(C(=O)c3cccc(F)c3)CC2)cc1	1
SMILES	HIV RNase H inh-1	others
CCN(c1ccccc1)S(=O)(=O)c1ccc(F)cc1C	-26
N#CC1(c2ccccc2)CCCN1C(=O)c1ccc(Br)o1 (stereo unspecified)	-24
Fc1ccc(C2=Nn3c(nnc3-c3n[nH]c4c3CCC4)SC2)cc1	-27
Cc1ccc(C)c(Cn2c(=O)n(CCC(=O)NCc3ccco3)c(=O)c3ccccc32)c1	75*	HIV RNase H inh-2=48
Cc1cc(C)cc(OCC(=O)Nc2cccc(-c3nc4ncccc4o3)c2)c1	-8
COc1ccc(C(=O)c2c[nH]c3ccccc23)cc1	-3
Cc1ccc(Cl)cc1N1CCN(C(=O)c2cc3c(=O)n(C)c4ccccc4c3n2C)CC1	19
COC(=O)c1ccc(=O)n(Cc2ccco2)c1	-17
CCOC(=O)CSc1nc2cc(C(=O)NCc3ccco3)ccc2c(=O)n1-c1ccc(F)cc1	84*	HIV RNase H inh-2=66*
Cc1nc(-c2ccccc2)sc1C(N)=O	-1
Cc1cccc2cc3c(N)c(C(=O)N4CCOCC4)sc3nc12	0
Cc1ccc(C2C(C(=O)c3cc4ccccc4o3)=C(O)C(=O)N2CCCN(C)C)cc1 (stereo unspecified)	-5
O=C1c2ccccc2C(=O)N1Cc1nc2ccccc2c(=O)n1CCCn1ccnc1	-10
N#Cc1c(NC(=O)CSc2ncnc3sccc23)oc(-c2ccco2)c1-c1ccco1	74*	HIV RNase H inh-2=19
CCOC(=O)COc1ccc(S(=O)(=O)NCCC2=CCCCC2)cc1	2
Cc1cccc(NC(=O)C2CCCN(S(=O)(=O)c3cccc4cccnc34)C2)c1 (stereo unspecified)	-68
CC(=O)c1cc(C#N)c(SCCC(C)C)nc1C	-18
O=C(CSC1=NCCN1)C1COc2ccccc2O1 (stereo unspecified)	0
O=C(NCc1ccco1)c1cccc(NC(=O)c2ccccc2)c1	-10
CCOc1ccc(C(=O)CN2CCN(S(=O)(=O)c3ccc(OC)cc3)CC2)cc1	-1
Cc1cccc2cc(CN(Cc3cccs3)C3(c4nnnn4C4CCCC4)CCCC3)c(=O)[nH]c12	2
O=C1CC(c2ccccc2)Cc2nc(N3CCc4ccccc43)ncc21 (stereo unspecified)	78*	HIV RNase H inh-2=94*
COC(=O)c1ccccc1NS(=O)(=O)c1ccc(O)c(C(=O)O)c1	-25
COC(=O)c1sc(NC(=O)c2ccco2)nc1C	4
CCOc1ccccc1NC(=O)c1nc[nH]c1C(=O)Nc1ccccc1OCC	84*	HIV RNase H inh-2=?
CSCSC1=C(C#N)C(c2ccc(Cl)cc2)C(C(C)=O)=C(C)N1 (stereo unspecified)	61*	HIV RNase H inh-2=18
OCCn1nc2c3ccccc3nc-2n(-c2ccccc2)c1=S	89*	HIV RNase H inh-2=14
